Measured values published in PubChem BioAssay (NCI).
The panel holds about 83,000 compounds, 20% with a hit somewhere; the sample as a whole holds those more often.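 Results are percent growth after 48 hours of single-concentration exposure. 100 means growth as in untreated cells, lower positive values show inhibition; negative values down to -100 show cell death.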 A number with no mark means an inactive call. The source made the active and inactive calls. How the source made its calls: active means growth percent below 10; inactive means the rest.

Columns and labels:
Assay in all cases: NCI-60 one-dose screen, 48 h (100 = growth as untreated, 0 = no growth, -100 = all killed)
HCT-15 colon = conditions: 10 µM unless noted
HT29 colon = conditions: 10 µM unless noted
SNB-75 CNS = conditions: 10 µM unless noted
SNB-19 CNS = conditions: 10 µM unless noted
U251 CNS = conditions: 10 µM unless noted
PC-3 prostate = conditions: 10 µM unless noted
SK-MEL-5 melanoma = conditions: 10 µM unless noted
LOX IMVI melanoma = conditions: 10 µM unless noted
SK-MEL-28 melanoma = conditions: 10 µM unless noted
SK-MEL-2 melanoma = conditions: 10 µM unless noted
EKVX NSCLC = conditions: 10 µM unless noted
SN12C renal = conditions: 10 µM unless noted
UO-31 renal = conditions: 10 µM unless noted
ACHN renal = conditions: 10 µM unless noted
CAKI-1 renal = conditions: 10 µM
A498 renal = conditions: 10 µM unless noted
CCRF-CEM leukemia = conditions: 10 µM unless noted
MOLT-4 leukemia = conditions: 10 µM unless noted
UACC-62 melanoma = conditions: 10 µM unless noted
TK-10 renal = conditions: 10 µM unless noted

| SMILES | growth (HCT-15 colon) [%] | growth (HT29 colon) | growth (SNB-75 CNS) [%] | growth (SNB-19 CNS) [%] | growth (U251 CNS) [%] | growth (PC-3 prostate) [%] | growth (SK-MEL-5 melanoma) [%] | growth (LOX IMVI melanoma) [%] | growth (SK-MEL-28 melanoma) [%] | growth (SK-MEL-2 melanoma) [%] | growth (EKVX NSCLC) [%] | growth (SN12C renal) [%] | growth (UO-31 renal) [%] | growth (ACHN renal) [%] | growth (CAKI-1 renal) | growth (A498 renal) | growth (CCRF-CEM leukemia) | growth (MOLT-4 leukemia) | growth (UACC-62 melanoma) | growth (TK-10 renal) [%] |
| --- | --- | --- | --- | --- | --- | --- | --- | --- | --- | --- | --- | --- | --- | --- | --- | --- | --- | --- | --- | --- |
| COc1cccc(-c2nc3sccn3c2-c2ccnc(NCCNC(=O)Nc3cccc(C(F)(F)F)c3)n2)c1 | 45.9 | 44.1% | 71.8 | 74.8 | 58.1 | 32.9 | 51.5 | 44.3 | 78.4 | 61.9 | 61.5 | 68.8 | 39.7 | 46.2 | 40% | 61.6% | 27% | 36.7% | – | – |
| Nc1nc(=S)ss1 | 91.8 | 105% | 89.3 | 103 | – | 90.7 | 110 | 103 | 113 | 109 | 108 | 97.7 | 95.4 | 109 | – | 92.5% | 109% | 90.4% | 95.4% | 108 |
| COc1cccc(/C=N/C(=S)NC2(C)C3CCC(C3)C2(C)C)c1O (stereo unspecified) | 32.5 | 101% | 90.8 | 82.9 | – | 65.9 | 88.6 | 70.8 | 102 | 82.1 | 102 | 100 | 53 | – | – | 73.2% | 57.3% | 63.8% | 94.5% | 85.9 |
| CCOC(=O)c1noc2c1CCc1c-2cn(Cc2ccc(OC)cc2)c1-c1cc(OC)c(OC)c(OC)c1 | 23.5 | 4.06% (active) | 14 | 24.4 | – | 25.3 | 16.9 | 42.3 | 58.1 | 35.4 | 48.6 | 44.7 | 30.9 | – | – | 56.2% | 15% | 18.5% | 22.4% | 68.8 |
| NC(CCCC(N)C(=O)c1ccccc1)C(=O)O (stereo unspecified) | 107 | 73.3% | 97.1 | 110 | – | 83.3 | 107 | 99.8 | 103 | 92.7 | 101 | 104 | 84.3 | – | – | 103% | – | 94.5% | 99.9% | 86.7 |
| C=C1C(=O)O[C@H]2[C@H]1CC/C(C(=O)Nc1ccc(OC)c(C(N)=O)c1O)=C\CC[C@@]1(C)O[C@@H]21 | 45.8 | 36% | 88.5 | 90.4 | – | 95.3 | 86.7 | 77.1 | 52.9 | 71.3 | 73.4 | 61.1 | 37.8 | – | – | 78.3% | 3.64% (active) | 13.9% | 67.5% | 22.6 |
| O=C(NCCNc1nccc(-c2c(-c3cccc(O)c3)nc3sccn23)n1)c1ccc(N2CCOCC2)c(C(F)(F)F)c1 | 80.1 | 68.6% | 58 | 107 | – | 56.6 | 40 | 42.2 | 42.8 | 66.7 | 74 | 76 | 61.3 | 60.8 | 66.9% | 47.8% | 56.9% | 57% | 5.88% (active) | – |
| COc1ccc(-c2[nH]c3ccccc3c2/C=C(\C#N)S(=O)(=O)c2ccccc2)cc1 | 24.6 | 12.6% | 33.1 | 30.3 | – | 30.9 | 12.5 | 28.5 | 54.2 | 76.5 | 14.1 | 42.2 | – | 51 | -14.3% (active) | 2.31% (active) | 8.07% (active) | 6.08% (active) | 22.6% | 91.7 |
| COc1cc(NC(=O)C#Cc2ccccc2)c(OC)cc1Cl | 20.6 | 29.3% | 65.8 | 40.7 | – | 38.1 | 30.1 | 17.2 | 84.2 | 60.4 | 62.7 | 26.4 | 40.4 | – | – | 100% | 11.1% | 22.4% | 36.8% | 111 |
